Common to all, as to assay: DAPPL (digital affinity profiling via proximity ligation, sequencing); 10 mM Tris-HCl pH 7.5, 50 mM NaCl, 1 mM DTT, 4% glycerol, room temperature, 30 min; GST-TFs on glutathione beads, 16-mer random dsDNA library, 0.1% formaldehyde crosslink after washing; high values mean tight binding
What all share (conditions): protein: recombinant; tags: N-terminal GST; dsDNA, one strand shown

Assay [1] has as its target T1, ERF (Homo sapiens, UniProt P50548 1-548).
T1 sequence: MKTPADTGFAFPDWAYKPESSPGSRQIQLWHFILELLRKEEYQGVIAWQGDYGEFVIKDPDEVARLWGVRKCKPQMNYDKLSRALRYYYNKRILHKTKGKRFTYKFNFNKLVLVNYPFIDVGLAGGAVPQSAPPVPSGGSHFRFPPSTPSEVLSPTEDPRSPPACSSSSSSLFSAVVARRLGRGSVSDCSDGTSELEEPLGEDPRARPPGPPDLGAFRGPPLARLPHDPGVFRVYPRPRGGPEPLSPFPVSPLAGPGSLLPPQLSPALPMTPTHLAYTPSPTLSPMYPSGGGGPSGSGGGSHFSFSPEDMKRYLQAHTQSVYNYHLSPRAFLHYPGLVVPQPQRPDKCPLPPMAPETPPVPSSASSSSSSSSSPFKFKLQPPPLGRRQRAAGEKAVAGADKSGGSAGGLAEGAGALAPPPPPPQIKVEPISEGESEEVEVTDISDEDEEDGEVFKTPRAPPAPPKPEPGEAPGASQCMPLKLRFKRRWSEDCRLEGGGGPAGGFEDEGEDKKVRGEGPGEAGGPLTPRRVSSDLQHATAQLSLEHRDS
Put shortly:
(§1)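 Human transcription factors carrying a GST fusion were produced in yeast, bound to glutathione beads, tagged with DNA barcodes and pooled together with a tag-only sample. Each pool was held with 200 nmole of a random double-stranded 16-mer DNA library in Tris/NaCl/DTT/glycerol buffer for 30 min at room temperature, then washed, crosslinked in 0.1% formaldehyde, proximity-ligated with BsaI/T4 ligase (1 h, 37 °C), PCR-amplified and sequenced on an Illumina NextSeq500. Binding signal is the read frequency of each hexamer for a given factor divided by its frequency in the tag-only sample.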

The target in assay [2] is T2, ETV3L (Homo sapiens, UniProt Q6ZN32 1-361).
T2 sequence: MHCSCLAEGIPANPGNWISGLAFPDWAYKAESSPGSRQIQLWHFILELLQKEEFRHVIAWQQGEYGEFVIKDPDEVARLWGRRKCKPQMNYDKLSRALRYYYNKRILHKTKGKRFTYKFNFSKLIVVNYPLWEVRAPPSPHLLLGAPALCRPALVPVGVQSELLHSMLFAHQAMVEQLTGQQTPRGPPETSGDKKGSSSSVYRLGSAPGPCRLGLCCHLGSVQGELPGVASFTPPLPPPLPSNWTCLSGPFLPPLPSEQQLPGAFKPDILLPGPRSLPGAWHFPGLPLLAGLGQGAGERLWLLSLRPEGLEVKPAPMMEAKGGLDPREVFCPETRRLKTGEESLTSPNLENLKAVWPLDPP
An outline of the steps:
as §1

In assay [3] the target is T3, ETS2 (Homo sapiens, UniProt P15036 1-469).
T3 sequence: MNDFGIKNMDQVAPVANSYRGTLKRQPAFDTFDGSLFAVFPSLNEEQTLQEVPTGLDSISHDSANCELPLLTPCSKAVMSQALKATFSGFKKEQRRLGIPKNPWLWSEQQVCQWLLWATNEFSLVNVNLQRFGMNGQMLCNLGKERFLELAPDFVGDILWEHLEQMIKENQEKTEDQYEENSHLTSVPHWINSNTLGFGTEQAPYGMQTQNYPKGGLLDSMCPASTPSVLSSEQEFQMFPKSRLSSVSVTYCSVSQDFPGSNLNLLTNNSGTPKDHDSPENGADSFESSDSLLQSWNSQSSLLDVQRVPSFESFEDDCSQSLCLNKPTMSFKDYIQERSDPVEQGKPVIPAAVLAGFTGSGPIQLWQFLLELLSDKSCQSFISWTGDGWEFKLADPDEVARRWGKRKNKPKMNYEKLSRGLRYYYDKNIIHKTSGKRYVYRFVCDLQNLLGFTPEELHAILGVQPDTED
An outline of the steps: as §1

The target in assay [4] is T4, SPDEF (Homo sapiens, UniProt O95238 1-335).
T4 sequence: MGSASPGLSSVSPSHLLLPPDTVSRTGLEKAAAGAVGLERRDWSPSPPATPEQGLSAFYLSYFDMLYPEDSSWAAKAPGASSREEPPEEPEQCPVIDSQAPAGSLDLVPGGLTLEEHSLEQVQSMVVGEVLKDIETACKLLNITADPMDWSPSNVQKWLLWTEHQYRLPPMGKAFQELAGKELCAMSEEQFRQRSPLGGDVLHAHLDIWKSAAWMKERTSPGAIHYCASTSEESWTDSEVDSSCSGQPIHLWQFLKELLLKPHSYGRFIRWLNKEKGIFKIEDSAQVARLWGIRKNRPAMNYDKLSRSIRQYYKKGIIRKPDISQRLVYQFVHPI
An outline of the steps:
as §1

In assay [5] the target is T5, ETV7 (Homo sapiens, UniProt Q9Y603 1-341).
T5 sequence: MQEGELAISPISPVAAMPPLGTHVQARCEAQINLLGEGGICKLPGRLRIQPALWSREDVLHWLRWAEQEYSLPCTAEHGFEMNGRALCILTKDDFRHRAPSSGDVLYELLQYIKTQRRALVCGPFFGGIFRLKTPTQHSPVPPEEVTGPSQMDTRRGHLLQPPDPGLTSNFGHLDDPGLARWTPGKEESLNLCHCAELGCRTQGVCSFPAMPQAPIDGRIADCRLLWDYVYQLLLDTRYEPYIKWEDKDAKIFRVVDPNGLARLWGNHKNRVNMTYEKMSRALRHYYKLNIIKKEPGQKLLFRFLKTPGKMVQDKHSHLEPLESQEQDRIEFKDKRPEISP
Put shortly: as §1

Assay [6] concerns the target T6, ELF5 (Homo sapiens, UniProt Q9UKW6-2 1-255).
T6 sequence: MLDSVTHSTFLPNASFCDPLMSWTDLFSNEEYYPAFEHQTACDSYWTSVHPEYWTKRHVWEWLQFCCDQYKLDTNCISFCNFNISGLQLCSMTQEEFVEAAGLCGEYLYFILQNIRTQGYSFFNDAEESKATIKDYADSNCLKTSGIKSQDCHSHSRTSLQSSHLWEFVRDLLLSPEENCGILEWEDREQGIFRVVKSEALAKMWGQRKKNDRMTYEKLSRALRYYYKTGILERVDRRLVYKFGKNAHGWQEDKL
An outline of the steps:
as §1

Assay [7] addresses T7, ETV3 (Homo sapiens, UniProt P41162-2 1-143).
T7 sequence: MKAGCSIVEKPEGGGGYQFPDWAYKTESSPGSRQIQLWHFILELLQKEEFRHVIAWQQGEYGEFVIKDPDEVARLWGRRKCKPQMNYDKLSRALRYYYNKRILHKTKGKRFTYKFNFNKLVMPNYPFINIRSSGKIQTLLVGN
An outline of the steps:
as §1

Assay [8] concerns the target ETV6 (Homo sapiens, UniProt P41212 1-452). An outline of the steps:
as §1

Among the data in article PMC7862700, “An all-to-all approach to the identification of sequence-specific readers for epigenetic DNA modifications on cytosine” are binding signal values, retold here.

Chain of ETV6 (P41212 whole entry): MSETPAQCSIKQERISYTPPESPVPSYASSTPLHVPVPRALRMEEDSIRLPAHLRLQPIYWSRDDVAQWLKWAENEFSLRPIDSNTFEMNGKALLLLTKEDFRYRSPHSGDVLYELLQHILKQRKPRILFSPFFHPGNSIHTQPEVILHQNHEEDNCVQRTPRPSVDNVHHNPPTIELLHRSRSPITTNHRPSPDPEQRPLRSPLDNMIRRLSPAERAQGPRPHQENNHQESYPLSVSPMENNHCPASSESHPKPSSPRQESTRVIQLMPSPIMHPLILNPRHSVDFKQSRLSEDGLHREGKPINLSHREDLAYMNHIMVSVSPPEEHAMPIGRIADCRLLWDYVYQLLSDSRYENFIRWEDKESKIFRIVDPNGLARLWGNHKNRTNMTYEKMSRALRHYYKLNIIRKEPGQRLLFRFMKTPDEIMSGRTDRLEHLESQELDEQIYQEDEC

For TTCATC, the binding signal in assay [1] is 1.21 fold enrichment (6-mer frequency, TF over GST control); in assay [2], 1.24 fold enrichment (6-mer frequency, TF over GST control); in assay [3], 1.17 fold enrichment (6-mer frequency, TF over GST control); in assay [4] it was 1.36 fold enrichment (6-mer frequency, TF over GST control); in assay [5], 1.25 fold enrichment (6-mer frequency, TF over GST control); in assay [6], 1.23 fold enrichment (6-mer frequency, TF over GST control). The binding signal is 1.26 fold enrichment (6-mer frequency, TF over GST control) in assay [7] and 1.23 fold enrichment (6-mer frequency, TF over GST control) in assay [8].
On to ACCTGA, for which the binding signal is 1.14 fold enrichment (6-mer frequency, TF over GST control) in assay [1]; 1.04 fold enrichment (6-mer frequency, TF over GST control) in assay [2]; 1.03 fold enrichment (6-mer frequency, TF over GST control) in assay [3]; 1.14 fold enrichment (6-mer frequency, TF over GST control) in assay [4]; 1.03 fold enrichment (6-mer frequency, TF over GST control) in assay [5]; 1.07 fold enrichment (6-mer frequency, TF over GST control) in assay [6]. In addition, the binding signal in assay [7] is 1.07 fold enrichment (6-mer frequency, TF over GST control); in assay [8] it was 1.09 fold enrichment (6-mer frequency, TF over GST control).
Consider ACATTC, for which the binding signal is 1.42 fold enrichment (6-mer frequency, TF over GST control) in assay [1]; 1.3 fold enrichment (6-mer frequency, TF over GST control) in assay [2]; 1.3 fold enrichment (6-mer frequency, TF over GST control) in assay [3]; 1.27 fold enrichment (6-mer frequency, TF over GST control) in assay [4]; 1.31 fold enrichment (6-mer frequency, TF over GST control) in assay [5]; 1.36 fold enrichment (6-mer frequency, TF over GST control) in assay [6]. The binding signal in assay [7] is 1.31 fold enrichment (6-mer frequency, TF over GST control); in assay [8], 1.4 fold enrichment (6-mer frequency, TF over GST control).
Take CACGCC: the binding signal in assay [1] was 1.21 fold enrichment (6-mer frequency, TF over GST control); in assay [2], 1.2 fold enrichment (6-mer frequency, TF over GST control); in assay [3], 1.09 fold enrichment (6-mer frequency, TF over GST control); in assay [4], 1.05 fold enrichment (6-mer frequency, TF over GST control); in assay [5], 1.12 fold enrichment (6-mer frequency, TF over GST control); in assay [6], 1.1 fold enrichment (6-mer frequency, TF over GST control). Besides, the binding signal in assay [7] is 1.2 fold enrichment (6-mer frequency, TF over GST control); in assay [8], 1.17 fold enrichment (6-mer frequency, TF over GST control).
As for TTATAA, the binding signal is 1.15 fold enrichment (6-mer frequency, TF over GST control) in assay [1]; 1.19 fold enrichment (6-mer frequency, TF over GST control) in assay [2]; 1.2 fold enrichment (6-mer frequency, TF over GST control) in assay [3]; 1.17 fold enrichment (6-mer frequency, TF over GST control) in assay [4]; 1.21 fold enrichment (6-mer frequency, TF over GST control) in assay [5]; 1.19 fold enrichment (6-mer frequency, TF over GST control) in assay [6]. The binding signal is 1.16 fold enrichment (6-mer frequency, TF over GST control) in assay [7] and 1.19 fold enrichment (6-mer frequency, TF over GST control) in assay [8].
For the sequence AAGTTT, the binding signal is 1.39 fold enrichment (6-mer frequency, TF over GST control) in assay [1]; 1.46 fold enrichment (6-mer frequency, TF over GST control) in assay [2]; 1.39 fold enrichment (6-mer frequency, TF over GST control) in assay [3]; 1.37 fold enrichment (6-mer frequency, TF over GST control) in assay [4]; 1.37 fold enrichment (6-mer frequency, TF over GST control) in assay [5]; 1.55 fold enrichment (6-mer frequency, TF over GST control) in assay [6]. Further, the binding signal in assay [7] is 1.53 fold enrichment (6-mer frequency, TF over GST control); in assay [8], 1.55 fold enrichment (6-mer frequency, TF over GST control).
As for ATTAGC, the binding signal is 1.09 fold enrichment (6-mer frequency, TF over GST control) in assay [1]; 1.13 fold enrichment (6-mer frequency, TF over GST control) in assay [2]; 1.13 fold enrichment (6-mer frequency, TF over GST control) in assay [3]; 1.09 fold enrichment (6-mer frequency, TF over GST control) in assay [4]; 1.17 fold enrichment (6-mer frequency, TF over GST control) in assay [5]; 1.1 fold enrichment (6-mer frequency, TF over GST control) in assay [6]. Further, the binding signal is 1.16 fold enrichment (6-mer frequency, TF over GST control) in assay [7] and 1.1 fold enrichment (6-mer frequency, TF over GST control) in assay [8].
For the sequence GACATC, the binding signal in assay [1] is 1.22 fold enrichment (6-mer frequency, TF over GST control); in assay [2] it was 1.27 fold enrichment (6-mer frequency, TF over GST control); in assay [3], 1.31 fold enrichment (6-mer frequency, TF over GST control); in assay [4], 1.57 fold enrichment (6-mer frequency, TF over GST control); in assay [5], 1.31 fold enrichment (6-mer frequency, TF over GST control); in assay [6], 1.35 fold enrichment (6-mer frequency, TF over GST control). For the same sequence, the binding signal in assay [7] is 1.33 fold enrichment (6-mer frequency, TF over GST control); in assay [8] it was 1.33 fold enrichment (6-mer frequency, TF over GST control).
